Some test systems named below: DU-145 prostate; K-562 leukemia; MALME-3M melanoma; MDA-MB-231 breast; RXF 393 renal; SF-268 CNS; SF-295 CNS; SF-539 CNS; UACC-257 melanoma; M14 melanoma.
Holding throughout (assay): NCI-60 one-dose screen, 48 h (100 = growth as untreated, 0 = no growth, -100 = all killed)
What all share (details): 10 µM unless noted

Our source for the growth values is PubChem BioAssay (NCI).

SMILES strings stand for the structures. About 83,000 compounds went through this panel and 20% of them were active in at least one assay; those are over-represented in the sample as a whole.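 How to read the values: 0–100, growth inhibition (40 = 60% inhibited); 0, no net growth; -100 to 0, cell death (-40 = 40% of starting cells died; -100 = all dead).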 Values without a mark were called inactive. Activity calls are given as the source filed them. The calls were made as follows: active = growth percent below 10; inactive = the rest.

For the compound `COc1cc(C(=O)Nc2cc(OC)c3ccn(C)c3c2)cc2c1C[C@]1(C)CC[C@@H](O)C(C)(C)[C@H]1O2`, the growth is 32.1% with DU-145 prostate; 9.98% (active) in the assay with K-562 leukemia; 31% with MALME-3M melanoma; 30.6% in the assay on MDA-MB-231 breast; -32.8% (active) in the assay on RXF 393 renal; 27.3% in the assay with SF-268 CNS. For the same compound, the growth in the assay on SF-295 CNS was -44.2% (active); with SF-539 CNS, -26.1% (active); in the assay on UACC-257 melanoma, 32.5%; in the assay on M14 melanoma it was -32.7% (active).

Take `Nn1c(SCC(=O)Nc2ccc(Cl)cc2)nnc1-c1cc(F)c(Cl)cc1Cl`: the growth is 108% in the assay on DU-145 prostate; 77.4% with K-562 leukemia; 92.6% in the assay with MALME-3M melanoma; 81.8% with MDA-MB-231 breast; 117% with RXF 393 renal; 97.4% in the assay with SF-268 CNS. Also, the growth was 87.9% with SF-295 CNS, 92.9% with SF-539 CNS, 98.2% in the assay with UACC-257 melanoma and 96.9% with M14 melanoma.

Consider `COc1cc2c(cc1OC)C(Sc1ccc(Cl)cc1)c1c(nc(N)c(C#N)c1N)O2` (stereo not given), for which the growth with DU-145 prostate was 5.73% (active); in the assay with K-562 leukemia, 0.964% (active); with MALME-3M melanoma, -28.6% (active); with MDA-MB-231 breast, -20.1% (active); in the assay on RXF 393 renal, -65.4% (active); in the assay on SF-268 CNS, 35.7%. Further, the growth was 43.8% in the assay on SF-295 CNS, -21.9% (active) in the assay with SF-539 CNS, 22.5% in the assay with UACC-257 melanoma and -21.2% (active) in the assay with M14 melanoma.

`C[C@H]1[C@H](C)CC[C@]2(C(=O)OCCCC[P+](c3ccccc3)(c3ccccc3)c3ccccc3)CC[C@]3(C)C(=CC[C@@H]4[C@@]5(C)CC[C@H](OC(=O)C(Cl)Cl)C(C)(C)[C@@H]5CC[C@]43C)[C@H]12`: the growth with DU-145 prostate was -35.2% (active); in the assay with K-562 leukemia it was -57.4% (active); with MALME-3M melanoma, -85.2% (active); in the assay with MDA-MB-231 breast it was -68.8% (active); in the assay on RXF 393 renal, -91.4% (active); in the assay with SF-268 CNS, -31.8% (active). In addition, the growth with SF-295 CNS was -77.9% (active); in the assay on SF-539 CNS, -78.8% (active); in the assay with UACC-257 melanoma it was -78.9% (active); in the assay with M14 melanoma, -82.7% (active).

Consider `COc1ccc(/C=C/C(=O)C(CC2CCC2)C(=O)/C=C/c2ccc(OC)c(OC)c2)cc1OC`, for which the growth in the assay with DU-145 prostate is -23% (active); in the assay with K-562 leukemia, 1.54% (active); in the assay on MALME-3M melanoma, -13.6% (active); in the assay on MDA-MB-231 breast, 6.65% (active); with RXF 393 renal, -72.5% (active); with SF-268 CNS, 2.31% (active). For the same compound, the growth with SF-295 CNS is -16.6% (active); in the assay with SF-539 CNS, -38.2% (active); with UACC-257 melanoma it was -16.7% (active); in the assay on M14 melanoma, 5.19% (active).

For the compound `CCOC(=O)C1=C(C)n2nc(CC#N)c(C#N)c2NC1c1ccc(CC)cc1` (stereo not given), the growth is 106% with DU-145 prostate; 106% in the assay on K-562 leukemia; 86.8% with MALME-3M melanoma; 87.5% in the assay on MDA-MB-231 breast; 107% with RXF 393 renal; 99.1% in the assay on SF-268 CNS. Moreover, the growth with SF-295 CNS was 101%; in the assay on SF-539 CNS it was 110%; in the assay with UACC-257 melanoma it was 111%; in the assay with M14 melanoma it was 91.5%.

Turning to `Cc1cccc2nc3c(n12)C(=O)C(=O)c1ccccc1-3`, the growth with DU-145 prostate was 76.9%; in the assay on K-562 leukemia, 28.9%; with MALME-3M melanoma, 64.4%; in the assay with MDA-MB-231 breast it was 63.9%; in the assay with RXF 393 renal, 103%; in the assay with SF-268 CNS, 80.8%. In addition, the growth is 82.7% in the assay with SF-295 CNS, 69.3% in the assay with SF-539 CNS, 49.5% in the assay with UACC-257 melanoma and 67.1% in the assay on M14 melanoma.

`CCc1n(Cc2ccc3ccccc3c2)c2ccccc2[n+]1Cc1ccc2ccccc2c1`: the growth with DU-145 prostate is 67.7%; with K-562 leukemia it was 35.3%; in the assay with MALME-3M melanoma it was 54.1%; in the assay on MDA-MB-231 breast, 60.3%; in the assay with RXF 393 renal it was 94.1%; with SF-268 CNS, 64.7%. The growth in the assay on SF-295 CNS is 93.3%; in the assay on SF-539 CNS, 68.8%; in the assay with UACC-257 melanoma it was 59%; in the assay with M14 melanoma, 48.7%.

Turning to `C=C(C)[C@@H]1CC[C@]2(C(=O)O)CC[C@]3(C)[C@H](CC[C@@H]4[C@@]5(C)C[C@@H](CC#Cc6ccccc6)C(=O)C(C)(C)[C@@H]5CC[C@]43C)[C@@H]12`, the growth in the assay on DU-145 prostate is 37.3%; with K-562 leukemia, 16.9%; in the assay with MALME-3M melanoma, 38.1%; in the assay on MDA-MB-231 breast, 55.3%; in the assay with RXF 393 renal it was 71.5%; in the assay with SF-268 CNS it was 50%. Moreover, the growth was 34.8% with SF-295 CNS, 49.1% in the assay with SF-539 CNS, 60.5% with UACC-257 melanoma and 36.5% with M14 melanoma.

On to `COc1ccc(C(C)c2cc(OC)c(OC)c(OC)c2)cc1` (stereo not given), for which the growth is 9.97% (active) in the assay on DU-145 prostate; 7.1% (active) with K-562 leukemia; 67.5% in the assay on MALME-3M melanoma; 30.5% with MDA-MB-231 breast; 24.7% in the assay with RXF 393 renal; 37.5% with SF-268 CNS. Further, the growth in the assay on SF-295 CNS was 15.6%; in the assay with SF-539 CNS, -7.56% (active); in the assay on UACC-257 melanoma, 53%; with M14 melanoma it was 7.54% (active).

Regarding `C#C[C@@]1(O)[C@@H](CO)O[C@@H](n2cnc3c(-c4ccccc4)ncnc32)[C@@H]1O`, the growth in the assay with DU-145 prostate was 109%; with K-562 leukemia, 105%; with MALME-3M melanoma, 103%; in the assay on MDA-MB-231 breast, 126%; with RXF 393 renal, 122%; with SF-268 CNS, 99%. The growth in the assay with SF-295 CNS is 97.7%; in the assay with SF-539 CNS it was 108%; in the assay with UACC-257 melanoma, 117%; in the assay on M14 melanoma it was 97.8%.
